This is an account of results in PubChem BioAssay (Tox21).

Test [1] can be described thus: qHTS assay to identify small molecule antagonists of the estrogen receptor beta (ER-beta) signaling pathway - cell viability counter screen (AID 1259382).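 Note: HEK293T cells carrying ER-beta-UAS-bla reporter stimulated with estradiol; series mostly up to about 92 µM; nearly all actives have a fitted effect of over 55% in size.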 The procedure, abridged:
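ER-beta-UAS-bla HEK293T cells in 2% charcoal-stripped FBS medium, treated with compound plus 1 nM 17-beta-estradiol for 16 h at 37C. Viability read by CellTiter-Glo luminescence after 30 min at room temperature in the same wells.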

Test [2] has as its target Estrogen receptor (Homo sapiens) (UniProt P03372). As to the kind of experiment: qHTS assay to identify small molecule agonists of the estrogen receptor alpha (ER-alpha) signaling pathway in the presence of an antagonist (AID 1259383; calls by dose curve; note: top concentration of the series differs between compounds; nearly all actives have a fitted effect of over 15% in size). A digest of the protocol: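 VM7Luc4E2 cells express endogenous full-length ER-alpha with an ERE-luciferase reporter and were hormone-deprived for 5 days. Compounds at 15 concentrations were added with 10.0nM ICI-182,780 for 22hr at 37C. Luminescence was read with ONE-Glo.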
A general note: qHTS replaces the single test concentration by a dilution series.

Test [3] is described as follows: qHTS assay to identify small molecule agonists or antagonists of the thyroid stimulating hormone receptor (TSHR) signaling pathway - wild type cell line counter screen (AID 1259384; calls by dose curve). A digest of the protocol: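 Counter screen in untransfected Hek293: compounds (15-point titration, triplicate) plus phosphodiesterase inhibitor Ro20-1724 added after 18 h plating; 30 min RT. Intracellular cAMP via competitive d2/cryptate immunoassay, 1 h incubation.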

For test [4], the target named is Thyrotropin receptor (Homo sapiens) (UniProt P16473). Put plainly: qHTS assay to identify small molecule antagonists of the thyroid stimulating hormone receptor (TSHR) signaling pathway (AID 1259385; calls by dose curve; note: nearly all actives have a fitted effect of over 20% in size). The procedure, abridged:
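Antagonist mode: compound-treated TSHR-expressing HEK293 cells were stimulated with 1.5 ng/mL TSH (final) in presence of Ro20-1724 for 30 min at RT. HTRF cAMP detection after 1 h; each compound tested at 15 concentrations, triplicate.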

Test [5] is described as follows: qHTS assay to identify small molecule agonists of the estrogen receptor alpha (ER-alpha) signaling pathway in the presence of an antagonist - cell viability counter screen (AID 1259386).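 Note: series mostly up to about 92 µM; cells exposed to compounds for 22 h at 37 °C before the viability read; nearly all actives have a fitted effect of over 30% in size.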 The procedure, abridged: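 Cell viability in VM7Luc4E2 cells (endogenous full-length ER-alpha) measured by CellTiter-Fluor fluorescence in the same wells as the luciferase screen. Cells pre-cultured 5 days in charcoal-stripped serum, then treated 22 h with compounds at 15 concentrations plus 10.0nM ICI-182,780.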

The target of test [6] is Progesterone receptor (Homo sapiens) (UniProt P06401). As to the kind of experiment: qHTS assay to identify small molecule agonists of the progesterone receptor (PR) signaling pathway (AID 1346784; calls by dose curve; note: nearly all actives have a fitted effect of over 30% in size). A digest of the protocol: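 Compounds were tested for PR agonism in HEK 293T cells bearing a beta-lactamase gene under UAS control. Treatment lasted 16 hr at 37C; signal came from fluorescence of a FRET substrate.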

Test [7] shares this target. Put plainly: qHTS assay to identify small molecule antagonists of the progesterone receptor (PR) signaling pathway (AID 1346795; active = well fitted inhibition curve with a large enough effect in the signal ratio in the repeat runs, not every such curve was filed as active; the % refers to the signal ratio). A digest of the protocol:
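In HEK293T cells bearing the PR-UAS-bla reporter, compound effects on promegestone-driven (1 nM) beta-lactamase expression are assessed after 16 hr using a fluorescent FRET substrate incubated 2 hr at room temperature.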

Test [8] is described as follows: qHTS assay to identify small molecule antagonists of the progesterone receptor (PR) signaling pathway - cell viability counter screen (AID 1346798). Note: series mostly up to about 92 µM; nearly all actives have a fitted effect of over 50% in size. A digest of the protocol: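 Following a 4 hr attachment, PR-UAS-bla HEK293T cells in charcoal-stripped FBS medium were exposed to compounds with R5020 for 16 hr; CellTiter-Glo was added and luminescence read after 30 min at room temperature.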

A short description of test [9]: qHTS assay to identify small molecule agonists of the progesterone receptor (PR) signaling pathway - cell viability counter screen (AID 1346799; calls by dose curve; note: nearly all actives have a fitted effect of over 45% in size). The procedure, abridged: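 Here, 3,000 PR-UAS-bla HEK293T cells per well were treated with compounds for 16 hr after a 6 hr preincubation at 37C and 5% CO2; cell viability is the CellTiter-Glo luminescence signal.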
The nature of test [10]: qHTS assay to identify small molecule antagonists of the TGF-beta/Smad signaling pathway - cell viability counter screen (AID 1346824). Note: nearly all actives have a fitted effect of over 50% in size. A digest of the protocol: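 Cytotoxicity counter-screen run in the same wells as the beta-lactamase Smad reporter read: CellTiter-Glo luminescence after 30 min at room temperature. HEK 293T SBE-bla cells had 5 hr compound exposure at 37 C with TGF-beta1 (0.25 ng/mL stock).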

Test [11] in a line: qHTS assay to identify small molecule agonists of the TGF-beta/Smad signaling pathway - cell viability counter screen (AID 1346829). Note: top concentration of the series differs between compounds; nearly all actives have a fitted effect of over 45% in size. The procedure, abridged: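 HEK 293T SBE-bla line, 5 hr compound exposure at 37 C, multiplexed CellTiter-Glo viability read by luminescence.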
Test [12] can be described thus: qHTS assay to identify small molecule agonists of the TGF-beta/Smad signaling pathway (AID 1346859; active = well fitted activation curve with a large enough effect in the signal ratio in the repeat runs, not every such curve was filed as active; the % refers to the signal ratio; note: series mostly up to about 77 µM). A digest of the protocol:
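Each well held 4,000 SBE-bla HEK 293T cells incubated overnight before compound addition; 5 hr later the cleavable FRET substrate went on for 2 hr at room temperature, and fluorescence was read at two emissions.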

Test [13] in a line: Human pregnane X receptor (PXR) small molecule agonists, qHTS cell viability counter screen (AID 1346977). Note: nearly all actives have a fitted effect of over 50% in size. The procedure, abridged: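 Tox21 qHTS format; PXR-Luc HepG2, 2,000/well, charcoal-stripped FBS 5%. Cpd exposure 24hr. Read: CellTiter-Fluor fluorescence, multiplexed with luciferase.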
Test [14] can be described thus: Caspase-3/7 induction in CHO-K1 cells by small molecules, qHTS assay (AID 1346980). Note: nearly all actives have a fitted effect of over 15% in size. A digest of the protocol: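 Luminescent Caspase-Glo 3/7 read (30min, room temperature) quantified apoptosis induction. Cells were wild-type CHO-K1, treated with compound for 17hr at 37 C and 5% CO2.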
Test [15] can be described thus: Caspase-3/7 induction in HepG2 cells by small molecules, qHTS cell viability counter screen (AID 1346981). Note: series mostly up to about 92 µM; nearly all actives have a fitted effect of over 30% in size. A digest of the protocol:
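Wild-type HepG2 cells, 2,000/well, settled 5 hr at 37 C, 5% CO2 before compound addition. Viability read by CellTiter-Fluor fluorescence, reagent added after 16 hr compound exposure, then 1 hr at 37C, in the same wells as the caspase read.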

Test [16] has as its target Nuclear receptor subfamily 1 group I member 2 (Homo sapiens) (UniProt O75469). As to the kind of experiment: Human pregnane X receptor (PXR) small molecule agonists, qHTS assay (AID 1346982). Note: nearly all actives have a fitted effect of over 35% in size. Note: potency is the fitted concentration of half-maximal effect. A digest of the protocol:
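PXR-Luc HepG2 reporter cells (CYP3A4-driven luciferase) in 5% charcoal-stripped FBS medium, plated 5 h before compound addition, then treated 24 h at 37C. Luciferase read by ONE-Glo luminescence after 30 min at room temperature.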

Test [17] addresses Thyrotropin-releasing hormone receptor (Homo sapiens) (UniProt P34981). As to the kind of experiment: qHTS assay to identify small molecule antagonists of the thyrotropin-releasing hormone receptor (TRHR) signaling pathway (AID 1346877; active = well fitted inhibition curve with a large enough effect in the repeat runs, not every such curve was filed as active; note: series mostly up to about 51 µM). The procedure, abridged:
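TRHR-expressing HEK293 cells loaded with calcium dye for 2 h at 37 C; compounds pre-incubated 5 min at room temperature before TRH challenge at 1 nM final. Intracellular calcium fluorescence read kinetically for 3 min; 15 concentrations in triplicate.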

Test [18] can be described thus: Caspase-3/7 induction in HepG2 cells by small molecules, qHTS assay (AID 1346978). Note: nearly all actives have a fitted effect of over 15% in size. A digest of the protocol: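 Caspase-3/7 induction was measured by Caspase-Glo 3/7 luminescence (30 min, room temperature) after a 17 hr compound exposure of wild-type HepG2 cells seeded at 2,000 per well and pre-incubated 5 hr.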
The nature of test [19]: Caspase-3/7 induction in CHO-K1 cells by small molecules, qHTS cell viability counter screen (AID 1346979). Note: nearly all actives have a fitted effect of over 35% in size. A digest of the protocol: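 CellTiter-Fluor viability check, qHTS format: wild-type CHO-K1, 16hr compound treatment, 1hr reagent incubation, fluorescence read.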
The target in test [20] is Thyrotropin-releasing hormone receptor (Homo sapiens) (UniProt P34981). Put plainly: qHTS assay to identify small molecule agonists of the thyrotropin-releasing hormone receptor (TRHR) signaling pathway (AID 1346891; calls by dose curve; note: series mostly up to about 58 µM). The procedure, abridged:
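Screening of agonists relied on calcium signalling in HEK293 cells expressing human TRHR: dye loading 2 h at 37 °C preceded compound addition and a 3-min fluorescence time course.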

Values without a mark were called inactive. Records with an inconclusive call do not appear. Active and inactive are the calls of the source. Unless noted, calls come from the whole dose curve; as a rule, active = well fitted curve in the direction sought with a large enough effect in the repeat runs; inconclusive = weak or mixed curves; inactive = no such curve, though single readings can be large; an effect the other way counts as inactive or inconclusive.
% is set by controls: 0 for no effect and ±100 for the full control effect.

Sequence of Progesterone receptor (Homo sapiens) (P06401 whole entry, looked up): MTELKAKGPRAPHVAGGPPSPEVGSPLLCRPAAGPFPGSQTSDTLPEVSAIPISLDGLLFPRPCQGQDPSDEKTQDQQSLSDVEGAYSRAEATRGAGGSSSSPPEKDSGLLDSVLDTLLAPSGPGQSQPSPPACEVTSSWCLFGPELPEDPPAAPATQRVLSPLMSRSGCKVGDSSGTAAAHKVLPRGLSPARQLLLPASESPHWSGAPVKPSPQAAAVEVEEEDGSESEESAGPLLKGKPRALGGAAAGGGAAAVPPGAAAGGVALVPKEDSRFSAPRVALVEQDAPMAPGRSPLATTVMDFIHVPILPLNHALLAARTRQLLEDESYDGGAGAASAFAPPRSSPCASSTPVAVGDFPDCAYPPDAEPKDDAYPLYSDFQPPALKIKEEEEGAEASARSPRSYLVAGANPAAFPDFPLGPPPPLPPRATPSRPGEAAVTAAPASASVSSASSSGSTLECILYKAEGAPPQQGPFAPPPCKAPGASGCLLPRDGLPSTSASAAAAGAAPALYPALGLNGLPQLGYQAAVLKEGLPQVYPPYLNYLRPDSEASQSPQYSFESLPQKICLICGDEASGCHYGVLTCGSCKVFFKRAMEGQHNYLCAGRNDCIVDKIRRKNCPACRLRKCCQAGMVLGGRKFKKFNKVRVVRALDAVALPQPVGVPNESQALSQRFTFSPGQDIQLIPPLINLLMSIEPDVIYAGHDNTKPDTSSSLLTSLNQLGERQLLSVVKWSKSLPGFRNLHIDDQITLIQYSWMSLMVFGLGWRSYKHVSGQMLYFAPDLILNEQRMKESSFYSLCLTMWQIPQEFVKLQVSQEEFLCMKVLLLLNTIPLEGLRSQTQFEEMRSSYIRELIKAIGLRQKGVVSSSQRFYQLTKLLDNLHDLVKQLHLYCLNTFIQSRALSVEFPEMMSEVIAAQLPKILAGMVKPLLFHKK
Sequence of Thyrotropin receptor (Homo sapiens) (P16473 whole entry, looked up): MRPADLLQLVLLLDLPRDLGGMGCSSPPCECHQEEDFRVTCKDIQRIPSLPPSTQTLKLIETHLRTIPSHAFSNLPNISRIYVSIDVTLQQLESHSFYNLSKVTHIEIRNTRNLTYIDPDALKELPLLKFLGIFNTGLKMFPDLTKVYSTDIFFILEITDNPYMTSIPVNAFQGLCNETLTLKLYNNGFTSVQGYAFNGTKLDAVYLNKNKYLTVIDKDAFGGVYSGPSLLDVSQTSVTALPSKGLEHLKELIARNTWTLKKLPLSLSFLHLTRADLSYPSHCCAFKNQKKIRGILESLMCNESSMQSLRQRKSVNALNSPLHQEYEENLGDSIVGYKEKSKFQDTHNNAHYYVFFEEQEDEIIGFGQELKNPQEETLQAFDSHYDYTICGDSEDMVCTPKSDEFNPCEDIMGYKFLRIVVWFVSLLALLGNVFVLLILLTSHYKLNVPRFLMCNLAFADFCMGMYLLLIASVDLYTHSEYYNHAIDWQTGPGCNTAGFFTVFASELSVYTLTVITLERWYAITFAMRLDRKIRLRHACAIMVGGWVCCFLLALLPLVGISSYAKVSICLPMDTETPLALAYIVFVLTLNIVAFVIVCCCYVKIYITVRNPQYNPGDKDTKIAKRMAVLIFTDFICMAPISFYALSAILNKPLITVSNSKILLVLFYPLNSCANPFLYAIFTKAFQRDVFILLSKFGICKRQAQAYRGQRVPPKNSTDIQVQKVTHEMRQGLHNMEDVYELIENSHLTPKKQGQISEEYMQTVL
Sequence of Nuclear receptor subfamily 1 group I member 2 (Homo sapiens) (O75469 whole entry, looked up): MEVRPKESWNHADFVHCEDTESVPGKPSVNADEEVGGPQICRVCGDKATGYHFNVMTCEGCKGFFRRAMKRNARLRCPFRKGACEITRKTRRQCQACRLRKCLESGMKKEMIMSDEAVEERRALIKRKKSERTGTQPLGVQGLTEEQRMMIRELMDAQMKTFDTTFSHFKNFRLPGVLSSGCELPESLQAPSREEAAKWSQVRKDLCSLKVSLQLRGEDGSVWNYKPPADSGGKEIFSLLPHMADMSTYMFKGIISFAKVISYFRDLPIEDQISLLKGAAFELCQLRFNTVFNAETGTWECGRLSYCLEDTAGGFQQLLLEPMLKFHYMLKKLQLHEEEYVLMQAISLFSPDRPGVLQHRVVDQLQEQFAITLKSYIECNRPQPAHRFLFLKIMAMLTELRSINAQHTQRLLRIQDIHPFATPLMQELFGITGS
Sequence of Estrogen receptor (Homo sapiens) (P03372 whole entry, looked up): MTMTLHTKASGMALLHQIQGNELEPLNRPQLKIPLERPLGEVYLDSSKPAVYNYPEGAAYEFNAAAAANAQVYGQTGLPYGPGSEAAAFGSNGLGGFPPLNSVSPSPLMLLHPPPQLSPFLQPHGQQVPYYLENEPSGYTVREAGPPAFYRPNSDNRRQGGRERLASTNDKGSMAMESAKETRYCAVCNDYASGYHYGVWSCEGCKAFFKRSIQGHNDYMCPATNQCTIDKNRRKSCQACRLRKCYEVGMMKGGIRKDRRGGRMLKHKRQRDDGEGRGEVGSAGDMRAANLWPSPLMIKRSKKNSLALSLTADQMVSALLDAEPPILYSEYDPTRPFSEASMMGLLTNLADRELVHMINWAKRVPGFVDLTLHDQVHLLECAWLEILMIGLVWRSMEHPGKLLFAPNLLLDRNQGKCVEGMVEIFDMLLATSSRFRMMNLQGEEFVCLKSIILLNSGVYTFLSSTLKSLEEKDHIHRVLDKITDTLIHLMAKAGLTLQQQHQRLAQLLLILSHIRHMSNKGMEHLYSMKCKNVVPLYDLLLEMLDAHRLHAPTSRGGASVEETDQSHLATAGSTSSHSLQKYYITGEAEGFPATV
Sequence of Thyrotropin-releasing hormone receptor (Homo sapiens) (P34981 whole entry, looked up): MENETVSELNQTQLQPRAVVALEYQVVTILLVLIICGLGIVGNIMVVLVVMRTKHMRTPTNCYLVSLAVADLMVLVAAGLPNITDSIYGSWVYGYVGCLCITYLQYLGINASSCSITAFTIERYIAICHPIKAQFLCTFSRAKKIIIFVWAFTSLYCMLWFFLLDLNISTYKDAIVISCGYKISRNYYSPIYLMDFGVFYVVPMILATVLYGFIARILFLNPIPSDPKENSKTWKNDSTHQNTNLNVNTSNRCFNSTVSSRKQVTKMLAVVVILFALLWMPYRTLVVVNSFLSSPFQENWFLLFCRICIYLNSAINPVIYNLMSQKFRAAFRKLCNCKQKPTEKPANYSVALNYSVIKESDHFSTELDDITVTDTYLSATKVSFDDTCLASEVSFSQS

As for `Cc1cc(C)c(O)c(C(C)(C)C)c1`, the Potency result in test [1], in test [2], in test [3], in [4], in [5] and in test [7] was “inactive” in each case. Also, the Potency result in test [8], in [9], in [10], in test [11], in test [13] and in test [14] was “inactive” in each case. The Potency result in test [15] and in [16] was “inactive” each time. The compound was called inactive in [6] and in test [12].
Regarding `CC(C)(C)c1cc(CCC(=O)OCCSCCOC(=O)CCc2cc(C(C)(C)C)c(O)c(C(C)(C)C)c2)cc(C(C)(C)C)c1O`, the Potency entry in test [1], in [2], in test [3], in [4], in [5] and in test [7] was “inactive” in each case. In addition, the Potency result in test [8], in [9], in test [10], in test [11], in [17] and in test [13] was “inactive” in each case. Also, the Potency entry in test [18], in [19], in test [14], in test [15] and in [16] was “inactive” in each case. The outcome in test [6] and in test [12] was inactive.
On to `C=C[Si](C)(C)Cl`, for which the activity change, negative = cytotoxicity in test [1] is 6.43% [at 8.39 µM]; in test [5], 0.757% [at 8.39 µM]; in [8] it was -4.28% [at 8.39 µM]; in test [9] it was -13.4% [at 8.39 µM]; in [11], 9.12% [at 6.97 µM]; in test [13], 1.3% [at 8.39 µM]. Also, in test [19], the activity change, negative = cytotoxicity was 6.64% [at 8.39 µM]. For the same compound, the values for the activation in [2], in test [6] and in test [12] were -1.47% [at 8.39 µM], 0.63% [at 8.39 µM] and 0.312% [at 6.97 µM], respectively. Also, in test [3], the cAMP activity change was -4.27% [at 8.39 µM, stronger effect = higher value]. The activity change, negative = inhibition in test [4] is 0.177% [at 8.39 µM]; in test [7], 4.87% [at 8.39 µM]. Further, the viability change, negative = cytotoxic in [10] was 9.11% [at 6.97 µM]. Moreover, in test [17], the activity, negative = inhibition is 2.56% [at 4.65 µM]. Also, in test [18], the caspase activation was -0.0006% [at 8.39 µM]. The caspase-3/7 activation in [14] is 0.183% [at 8.39 µM].
Turning to `Cc1ccc(C=O)cc1`, the Potency result in test [1], in [2], in test [3], in [4], in test [5] and in test [7] was “inactive” in each case. The Potency result in [8], in test [9], in test [11], in [17], in test [13] and in test [18] was “inactive” throughout. Further, the Potency result in [19], in test [14], in test [15] and in test [16] was “inactive” throughout. Moreover, the compound was classed as inactive in test [6] and in [12].
As for `CCC(O)CO` (configuration not stated), the Potency entry in [1], in [2], in test [3], in test [4], in test [5] and in test [7] was “inactive” in each case. Besides, the Potency result in test [8], in test [9], in [10], in [11], in test [17] and in test [13] was “inactive” throughout. The Potency result in [18], in test [19], in [14], in test [15] and in test [16] was “inactive” in each case. Besides, the compound was called inactive in test [6] and in test [12].
Consider `O=C1c2ccccc2C(=O)c2c(Cl)cccc21`, for which the Potency entry in test [1], in test [2], in test [3], in test [4], in [5] and in [7] was “inactive” throughout. Moreover, the Potency result in [8], in [9], in test [10], in test [17], in test [20] and in [13] was “inactive” each time. For the same compound, the Potency result in test [18], in test [14] and in test [15] was “inactive” in each case. Also, the compound was classed as inactive in test [6] and in [12]. The Potency in test [16] is 10.2 µM (active).
On to `CC(C=O)c1ccccc1` (configuration not stated), for which the Potency result in test [1], in test [2], in test [3], in [4], in [5] and in [7] was “inactive” throughout. In addition, the Potency entry in test [8], in test [9], in [10], in test [11], in [17] and in test [20] was “inactive” in each case. For the same compound, the Potency result in test [13], in test [18], in test [19], in test [14], in test [15] and in [16] was “inactive” throughout. Also, the result in [6] and in [12] was inactive.
